Test results published in PubChem BioAssay AID463173 (ICCB-Longwood Screening Facility, Harvard Medical School, 2010).
Out of some 52,000 compounds screened, about 4,300 (8.3%) were called active. For the sample, actives were picked, then their nearest neighbours and some compounds at random. A number with no mark means an inactive call. No stated cut-off is given here; in the data, active means survival mostly below about 52% (no sharp cut-off); inactive means mostly above about 56%.

tested on: DeltatarO mutant; assay: growth inhibition of S. aureus wild type versus tarO mutant, primary screen, teichoic acid synthesis inhibitors, RN4220, OD600 (AID 463173); conditions: OD600, 18 h, hits give low values, screened at 18.75 µg/mL (by protocol)

Structure (SMILES)	survival
COc1ccc(-c2c3c(=O)n(C)c(=O)n(C)c3c3n2-c2ccccc2NC3c2ccco2)cc1 (stereo not given)	50%
Cc1oc(-c2ccccc2Cl)nc1CS(=O)(=O)CC(=O)NC(C)c1ccccc1 (stereo not given)	63%
CC(C)Oc1ccc(CNS(=O)(=O)c2csc(C(N)=O)c2)cc1	101%
Cc1ccc(-c2nn3c(-c4ccccc4)nnc3c3ccccc23)cc1	86%
O=C(CS(=O)(=O)c1cccc2nsnc12)Nc1ccc(F)cc1F	102%
CCOCCCNC(=O)C(c1ccc(OC)cc1)N(Cc1ccc2c(c1)OCO2)C(=O)c1ccc(NC(C)=O)cc1 (stereo not given)	50%
COc1ccc(CCNC(=O)c2ccc3c(c2)CCN3S(=O)(=O)c2ccccc2)cc1	44% (active)
O=C(O)CCC(=O)NCc1ccccn1	82%
COc1ccccc1NC(=O)CCN1CCC(C(N)=O)CC1	193%
CC(=O)Nc1nonc1-c1nnc(SCc2ccccc2F)n1C	46%
COc1ccc(/C=C/C(=O)Nc2nc3n(n2)C(c2ccccc2)C=C(c2ccc(Cl)cc2)N3)cc1 (stereo not given)	77%
O=C(Nc1cccc(C(F)(F)F)c1)c1cc(-c2ccc3c(c2)OCCO3)on1	116%
COc1ccc(N2CCN(Cc3cc(=O)oc4ccc(OC)cc34)CC2)cc1	86%
CC(=O)c1cccc(NC(=O)CCc2c(C)nc3c(-c4ccc(F)cc4)c(C)nn3c2C)c1	76%
COc1ccc(CCC(=O)NC2CC(=O)N(c3cccc(F)c3)C2)cc1 (stereo not given)	113%
Cc1nn(-c2cc(N3CCOCC3)ccc2N)c(=O)c2ccccc12	76%
CCNC(=S)N1CCC(NC(=O)C23CC4CC(CC(C4)C2)C3)CC1	80%
CCNc1nc(NCC)nc(N(C#N)CC)n1	62%
O=S(=O)(c1ccccc1)c1nnn2c1nc(NC1CCCCCC1)c1sccc12	72%
COc1ccc2oc(=O)c(C(=O)Nc3ccc(C(=O)O)cc3)cc2c1	136%
Cc1cc2nn(-c3ccc(F)cc3)nc2cc1NC(=O)c1cccc2c(Cl)cccc12	59%
COc1cc(OC)cc(C(=O)Nc2ccc3oc(-c4ccccc4C)nc3c2)c1	34% (active)

Structure (SMILES)	survival
CCOC(=O)c1ccc(NC(=O)C2CC(=O)N3CCCN=C3S2)cc1 (stereo not given)	94%
CCc1cccc(NC(=O)Cn2nc(CC)n3c(cc4cc(C)ccc43)c2=O)c1	56%
COc1cc(C(=O)N(Cc2ccc(C(C)C)cc2)C2CCS(=O)(=O)C2)cc(OC)c1OC (stereo not given)	46% (active)
Cc1cc(C)n2nc(C(=O)N/N=C/c3ccncc3)nc2n1	76%
Cc1ccc(S(=O)(=O)NCC2CCC(C(=O)NCCc3ccccc3)CC2)cc1 (stereo not given)	81%
COC(=O)c1cc2oc3ccccc3c2n1Cc1ccccc1Cl	72%
CCCCc1cc(=O)oc2cc(C)c3c(C(C)(C)C)coc3c12	102%
Cc1ccc(NC(=O)CSc2n[nH]c(-c3ccc(F)cc3)n2)cc1F	128%
CCN(CC)C(=O)Cn1c(=O)n(CCCCCC(=O)Nc2ccccc2)c(=O)c2sccc21	82%
COc1cccc(CNC(=O)c2ccc3c(c2)N(Cc2ccc(F)cc2Cl)C(=O)c2ccccc2S3)c1	25% (active)
O=C(NCc1ccccc1)c1nn(-c2ccccc2)nc1CO	108%
CCOC(=O)c1ccc(N2C(=O)c3[nH]nc(-c4ccc(C)cc4)c3C2c2ccc(O)c(OCC)c2)cc1 (stereo not given)	87%
COc1ccc(N2CCN(CCCNC(=O)C3COc4ccccc4C3)CC2)cc1 (stereo not given)	131%
CCCCn1c(=O)c2oc3ccccc3c2n(Cc2ccccc2C)c1=O	55%
COc1ccc(OCCn2c(NC(=O)c3ccc(OC)cc3)nc3ccccc32)cc1	-2% (active)
CCOc1cc(C(=O)NCc2nc(-c3cccc(C)c3)no2)cc(OCC)c1OCC	70%
COc1cc(NC(=O)c2ccc(-n3cnc4cccnc43)cc2)cc(OC)c1	55%
CCc1nnc(NC(=O)c2c(O)c3ccccc3[nH]c2=O)s1	84%
COC(=O)c1ccc(Cn2nnc3c(=O)[nH]c(C4CCCN(S(=O)(=O)c5ccccc5Cl)C4)nc32)cc1 (stereo not given)	68%
Cc1ccc(C(=O)CSc2nnc(CSc3nc(C)cc(C)n3)n2C)cc1	88%
CCOC(=O)c1c(C)[nH]c(C)c1S(=O)(=O)NCC(=O)N1CCN(c2ccccc2F)CC1	76%
CCCc1nnc(NC(=O)c2cc(=O)c3cc(Cl)ccc3o2)s1	43% (active)

Structure (SMILES)	survival
Cc1cccc(NC(=O)CSc2ncc(-c3ccc(Br)cc3)[nH]2)c1	110%
COC(=O)c1c(NC(=O)Cc2cccs2)sc2c1CCCC2	119%
CCOC(=O)c1ccc(Nc2c(-c3ccc(O)cc3)nc3nc[nH]n23)cc1	91%
CCOc1ccc(CCNC(=O)c2cc3sc(CC)cc3n2C)cc1OCC	55%
COC(=O)c1ccc(Cl)cc1NC(=O)NC(C)c1c(-n2cccc2)sc(C)c1C (stereo not given)	19% (active)
O=C(CN1C(=O)CCn2nc(-c3ccccc3)cc21)NCc1ccc(Cl)cc1	0% (active)
Cc1nn(CCC(=O)N2CCN(c3ccccc3)CC2)c(C)c1S(=O)(=O)N1CCCC1	-5% (active)
CCOC(=O)c1cccc(Nc2cc(C)nc(C)n2)c1	65%
CN(C)c1ccc(C(CNC(=O)c2ccccc2Cl)N2CCCC2)cc1 (stereo not given)	81%
CS(=O)(=O)c1ncc(N(Cc2ccco2)Cc2cccs2)c(C(=O)Nc2ccccc2F)n1	41% (active)
CCOC(=O)c1cc(S(=O)(=O)NCc2ccc(Cl)cc2)[nH]n1	87%
CCOc1ccccc1NC(=O)C1CCCN(S(=O)(=O)c2c(C)[nH]c(=O)[nH]c2=O)C1 (stereo not given)	88%
Cc1ccc(Cn2c(SCC(=O)NCc3ccccc3Cl)nc3ccsc3c2=O)cc1	-5% (active)
Cc1c(-c2nsc(NC(=O)c3ccccc3)n2)nnn1-c1ccc(C(F)(F)F)c(Cl)c1	86%
COc1cccc(C2C(C(=O)Nc3ccccc3OC)=C(C)Nc3nc4ccccc4n32)c1 (stereo not given)	51%
Cc1cc(C)c2oc(C(=O)Nc3c(C(=O)c4ccccc4)oc4ccccc34)cc(=O)c2c1	55%
CCSc1nc(-c2ccccc2F)nc2c1Cc1c(CO)cnc(C)c1O2	52% (active)
Cc1ccc2c(Sc3ccccc3)c(C(=O)NCc3ccccc3F)[nH]c2c1	90%
Cc1ccccc1NC(=O)Cn1nc(-c2ccc(F)cc2)c2cnc3ccccc3c21	25% (active)
CCC(Oc1ccccc1F)C(=O)Nc1cc(-c2ccccc2)no1 (stereo not given)	35% (active)
Cc1c(C)c2cc3c(c(C)c2oc1=O)OCN(CCc1ccccc1)C3	77%
